Assay [1] in a line: NCI Yeast Anticancer Drug Screen. Data for the rad50 strain (AID 155).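 Also: 0% = growth of vehicle-only cultures of the same strain.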 Conditions: S. cerevisiae rad50 strain growth inhibition; at 50.0 µM; active compounds read high. The essentials: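 Cells are treated with compound, grown, and their growth is then scored against vehicle-only cultures of the same repair-deficient yeast strain.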
Assay [2] in a line: NCI Yeast Anticancer Drug Screen. Data for the mec2-1 strain (AID 157). The note with it: S. cerevisiae mec2-1 strain, at 50.0 µM, active compounds read high. The essentials: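 Using mec2-1 yeast: add compound, measure growth, express inhibition versus vehicle-treated cultures.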
A short description of assay [3]: NCI Yeast Anticancer Drug Screen. Data for the sgs1 mgt1 strain (AID 161).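 Also: 0% = growth of cultures given vehicle only.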 Conditions: S. cerevisiae sgs1 mgt1 strain, at 50.0 µM, active compounds read high. In a few lines:
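This yeast growth screen uses a strain with defined DNA-repair lesions; compound-treated growth is compared with vehicle-treated growth.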

Assay [4] can be described thus: NCI Yeast Anticancer Drug Screen. Data for the cln2 rad14 strain (AID 165).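 Also: 0% = growth equal to vehicle treated cultures.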 The note with it: S. cerevisiae cln2 rad14 strain, at 50.0 µM, active compounds read high. The essentials: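 Yeast strain cln2 rad14, bearing defects in cell cycle control and DNA repair, serves as the test system; values reflect growth inhibition compared with vehicle.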
The nature of assay [5]: NCI Yeast Anticancer Drug Screen. Data for the bub3 strain (AID 167). Conditions: S. cerevisiae bub3 mutant strain, at 50.0 µM, active compounds read high. The essentials:
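Part of a panel of yeast mutants defective in DNA damage repair or cell cycle regulation. Each strain is grown with compound, and inhibition is calculated relative to solvent-treated cultures.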

A short description of assay [6]: NCI Yeast Anticancer Drug Screen. Data for the mlh1 rad18 strain (AID 175). Conditions: S. cerevisiae mlh1 rad18 strain growth inhibition; at 50.0 µM; active compounds read high. The essentials:
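Steps: expose repair-defective yeast to compound; measure growth; express inhibition against vehicle-treated controls.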

Compounds without any hit were thinned out: in the full panel of roughly 79,000, 15% have a hit. Unmarked numbers belong to inactive results. Calls of active or inactive are those of the source. Rule as the data show it: active = growth inhibition above about 70%; inactive = the rest.

As for `CC(=O)CP(=O)(O)O`, the growth inhibition was 23.3% in assay [1]; -11.6% in assay [2]; -0.15% in assay [3]; -55.9% in assay [4]; 10.1% in assay [5]; -6.35% in assay [6].

With `COP(=O)(OC)C(C)(C)NC(=O)NC(F)(F)F`, the growth inhibition is -1.9% in assay [1]; -14.9% in assay [2]; -24.6% in assay [3]; 28.9% in assay [4]; 11.1% in assay [5]; -4.25% in assay [6].

With `N.N.N.N.N.O=C([O-])C(=O)[O-].[Co+3].[O-][Cl+3]([O-])([O-])O.[O-][Cl+3]([O-])([O-])[O-]`, the growth inhibition in assay [1] is -12.3%; in assay [2] it was 11.8%; in assay [3], -22.9%; in assay [4], 6.2%; in assay [5], 0.8%; in assay [6] it was -12.7%.

Turning to `[Cu+2].[NH-]c1ccccc1C(=O)O.[NH-]c1ccccc1C(=O)O`, the growth inhibition is -34.8% in assay [1]; -21.8% in assay [2]; -13.9% in assay [3]; -87.7% in assay [4]; -27.1% in assay [5]; -52.4% in assay [6].

Consider `CC(=O)N1CN2CN(C1)CN(C(C)=O)C2`, for which the growth inhibition in assay [1] was 0.3%; in assay [2], -8.95%; in assay [3], -5.3%; in assay [4] it was -26.6%; in assay [5], -9.05%; in assay [6], -5.85%.

Consider `CC([OH2+])CNCCN.CC([OH2+])CNCCN.O=[N+]([O-])[O-].[Cu+2]` (stereo not given), for which the growth inhibition in assay [1] is -10.1%; in assay [2] it was -8.95%; in assay [3] it was 5.25%; in assay [4] it was -39.6%; in assay [5], -0.7%; in assay [6], 0.2%.

Turning to `Oc1ccc(Cl)cc1Br`, the growth inhibition is -2.4% in assay [1]; -14.6% in assay [2]; -1.1% in assay [3]; 12% in assay [4]; -23.4% in assay [5]; -0.15% in assay [6].

As for `NS(=O)(=O)CC1CC[CH-]CC1.[Cl-].[Cl-].[Cl-].[Cl-].[Cl-].[Sb+5].c1ccncc1`, the growth inhibition was 11.3% in assay [1]; -14.1% in assay [2]; -10% in assay [3]; -12.2% in assay [4]; -20.4% in assay [5]; 18.1% in assay [6].

As for `COC(=O)C1(O)c2ccccc2N=C2C1CCN2C` (stereo not given), the growth inhibition was 15.1% in assay [1]; -11.4% in assay [2]; -8.85% in assay [3]; 6.4% in assay [4]; 6.3% in assay [5]; 16.9% in assay [6].

As to `Cc1ccccc1-n1c(C)nc2ccccc2c1=O`, the growth inhibition in assay [1] is -29.3%; in assay [2], -30.7%; in assay [3], -1.35%; in assay [4], 11.6%; in assay [5], 1.5%; in assay [6] it was -20.7%.

For the molecule `CN(C)CCCc1c[nH]c2ccccc12`, the growth inhibition was -20.4% in assay [1]; -6.6% in assay [2]; -4.85% in assay [3]; -7.5% in assay [4]; -52.5% in assay [5]; 8.25% in assay [6].

For `CN(/N=C/c1ccnc2ccccc12)c1c([N+](=O)[O-])cc([N+](=O)[O-])cc1[N+](=O)[O-]`, the growth inhibition is -0.25% in assay [1]; -4.65% in assay [2]; -18.8% in assay [3]; 18.9% in assay [4]; -10% in assay [5]; -8.4% in assay [6].

With `CN(C)C(=S)Oc1ccc(Cl)cc1S(=O)(=O)F`, the growth inhibition in assay [1] was 53.6%; in assay [2] it was 14.2%; in assay [3] it was 32.4%; in assay [4], 20.4%; in assay [5], -6.7%; in assay [6], 9.6%.

With `CCC1(O)C(=O)OCc2c1cc1n(c2=O)Cc2cc3cc(N)ccc3nc2-1` (stereo not given), the growth inhibition was 85% (active) in assay [1]; 88.5% (active) in assay [2]; 77.5% (active) in assay [3]; 56.8% in assay [4]; 56.1% in assay [5]; 72.2% (active) in assay [6].

Take `[Cl][Sn]1([Cl])[CH2]CC[CH2][Sn]([Cl])([Cl])[CH2]CC[CH2]1`: the growth inhibition was 3.4% in assay [1]; 34% in assay [2]; -13.1% in assay [3]; 39.4% in assay [4]; -5.4% in assay [5]; 27.4% in assay [6].

Turning to `CC(C)(C(=O)c1ccccc1)N1CC1`, the growth inhibition in assay [1] was -0.65%; in assay [2], 2.8%; in assay [3], -4.75%; in assay [4], -10.6%; in assay [5], -23.6%; in assay [6] it was -8.25%.

As for `O=C(O)CCCc1ccc(N(CCCl)OCCCl)cc1`, the growth inhibition was -21.1% in assay [1]; -3.3% in assay [2]; 16.7% in assay [3]; 10.2% in assay [4]; 13.3% in assay [5]; -0.25% in assay [6].

Take `C[C@]12CC[C@H]3[C@@H](CC=C4C=C(P(=O)(O)O)CC[C@@]43C)[C@@H]1CC[C@@H]2O`: the growth inhibition in assay [1] is -8.1%; in assay [2] it was 5.2%; in assay [3], -8.55%; in assay [4], -56.3%; in assay [5], -12.9%; in assay [6], -10.1%.

Turning to `N.N.N.O=[N+]([O-])[O-].O=[N+]([O-])[O-].O=[N+]([O-])[O-].O=[N+]([O-])[O-].[Co+3]`, the growth inhibition in assay [1] is 11.6%; in assay [2], 20.7%; in assay [3], 25.5%; in assay [4], 31.3%; in assay [5], 11.8%; in assay [6] it was -1.35%.

As to `CC(C)OP(=O)(OC(C)C)C(C)(C)O`, the growth inhibition in assay [1] was 2.8%; in assay [2], 3.8%; in assay [3], 12.9%; in assay [4], 21.3%; in assay [5], -1.35%; in assay [6] it was -32.1%.

Values taken from PubChem BioAssay (NCI).
